Vaccinia Venus: inhibitors of vaccinia virus (Venus reporter); Vaccinia virus Venus reporter expression, fluorescence; Potency, µM (highest dose often 36.5 µM), for inactives: at the top dose activity change, negative = inhibition, hits mostly inhibitors; hit rate 0.46% among 330,000; AID 720580; calls by dose curve; tested in A549 cells; also: nearly all actives have a fitted effect of over 30% in size
VACV mCherry inh: inhibitors of vaccinia virus infection (mCherry reporter signal); hit rate 0.63% among 310,000; Vaccinia virus mCherry reporter infection, fluorescence; Potency, µM (series often up to 36.5 µM), for the others: at the highest dose activity change, negative = inhibition, usual class: inhibitors; calls by dose curve; tested in A549 cells; also: nearly all actives have a fitted effect of over 35% in size
MARV entry inh: inhibitors of Marburg virus binding or cell entry; Marburg virus pseudotyped entry inhibition, cell reporter; Potency, µM (series often up to 37.8 µM), for the others: at the highest dose activity change, negative = inhibition, most hits filed as inhibitors; hit rate 1.8% among 300,000; calls by dose curve; tested in HEK293 cells
Lassa entry inh: blocks Lassa virus binding to or entry into cells. hit rate 1.2% among 300,000. Potency, µM (top dose mostly 37.9 µM), for inactives: top-dose activity change, negative = inhibition, hits mostly inhibitors. Lassa virus pseudotype entry inhibition, cell reporter; calls by dose curve; tested in HEK293 cells; also: nearly all actives have a fitted effect of over 50% in size
HCV inhibitor: HCV inhibition; Huh7.5.1 HCVcc-Cre infection, luciferase reporter, 44 h; Potency, µM (top dose mostly 41.8 µM), for inactives: top-dose activity change, negative = inhibition, hits mostly inhibitors; hit rate 3.4% among 340,000; AID 651820; active = well fitted inhibition curve with a large enough effect; inconclusive = small, poorly fitted or top-dose-only effect, or another doubt; inactive = no such curve, though single readings can be large or run the other way
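Reporter virus HCVcc-Cre (~0.5 moi) infects cells exposed to compound; seeding density 1,000 cells/well with 4 h settling beforehand. Luminescence, 15 sec read, taken 44 h post-infection following a 15 min RT substrate incubation.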
Starred values were filed as active, the others as inactive; i = inactive; ? = inconclusive; nt = no result given; [ ] = remark or other dose. The list is not random: actives were taken first. Their share in the collection is about 4.6%. % is scaled to controls: 0 for no effect and ±100 for the full control effect; potency is read from the fitted curve at half-maximal effect.

SMILES	Vaccinia Venus	VACV mCherry inh	MARV entry inh	Lassa entry inh	HCV inhibitor
CC1=C([N+](=O)[O-])C(c2cccc(Br)c2)C2=C(N1)c1ccccc1C2=O (configuration not stated)	nt	nt	1.3µM*	?	?
C#CCOc1nc2c(c(=O)n(C)c(=O)n2C)n1Cc1ccccc1	nt	nt	nt	nt	13µM*
CC(C)(C)c1nnc(N/N=C/c2ccccc2)n(N)c1=O	-18%	-6%	?	-4%	11%
O=C(c1ccccc1)N1c2nc(-c3ccco3)nn2C2(CCCCC2)[C@@H]2CCCC[C@@H]21	-5%	0%	?	19%[46.1 µM]	nt
CC(=O)OCC1OC(n2cc(F)c(=O)[nH]c2=O)C(OC(C)=O)C1OC(C)=O (configuration not stated)	nt	nt	nt	nt	-8%
COc1ccc(CNC(=O)[C@H](C)N2C(=O)N3CCc4c([nH]c5ccc(OC)cc45)[C@@]3(C)C2=O)cc1	2%	3%	nt	nt	?
CCOc1ccc(C(=O)C2CCN(C(=O)c3ccc([N+](=O)[O-])cc3)CC2)cc1	nt	nt	nt	nt	10µM*
CCOC(=O)c1cccc(NC(=O)Cn2c(=O)nc(-c3ccccc3F)c3cc(Cl)ccc32)c1	-15%	i	nt	-3%[46.1 µM]	nt
Cc1cc(SCC(=O)c2cccs2)nc2ccccc12	?	?	11%	4%	10µM*
CCn1cc(C(=O)NCc2ccccc2OC)c(=O)c2cc(S(=O)(=O)N(C)C)ccc21	nt	nt	nt	nt	14µM*
O=C(Nc1ccc(Oc2ccc(NC(=O)Nc3ccc([N+](=O)[O-])cc3)cc2)cc1)Nc1ccc([N+](=O)[O-])cc1	-10%	?	-6%[46.1 µM]	-24%	5.6µM*
Fc1ccccc1N1CCN(C2CCN(Cc3c[nH]c4ccccc34)CC2)CC1	0%	-9%	9.2µM*	?	?
Cc1ccc(C(Nc2ccccn2)c2ccc3cccnc3c2O)cc1 (configuration not stated)	?	11µM*	?	?	nt
COc1ccc(CCNC(=S)N2CCC(C(=O)c3ccc(F)cc3)CC2)cc1OC	nt	nt	?	?	0.5µM*
O=C(Nc1ccc(-c2csc(Nc3ccc(Cl)cc3)n2)cc1)c1cccc(C(F)(F)F)c1	?	?	0%	nt	11µM*
COc1ccc(CCNCCC(c2ccccc2)c2ccccc2)cc1OC	-12%	i	nt	nt	nt
CCOC(=O)c1c(NC(=O)C2CCCCC2C(=O)O)sc2c1CCCC2 (configuration not stated)	nt	nt	-12%	nt	nt
COc1cccc(S(=O)(=O)NCc2ccc(C(=O)N3CCN(Cc4ccccc4)CC3)cc2)c1	7%	-14%	?	?	10µM*
CCCCN1CC(COCc2ccccc2)Oc2cccc(Oc3ccc(C(C)C)cc3)c2S1(=O)=O (configuration not stated)	?	-19%	nt	-3%[46.1 µM]	-5%
C=CCCCN1C=C(C(C)=O)C(c2ccccc2)NC1=O (configuration not stated)	nt	nt	18%[14.2 µM]	nt	nt
CC1=Nc2cc(C(=O)NCCCOC(C)C)ccc2Sc2ccccc21	-24%	-3%	?	?	-10%
NNC(=O)/C(=N/Nc1ccccc1)S(=O)(=O)c1ccc(Cl)cc1	-29%	?	?	16µM*	10µM*
CC1(C)Cc2c(c(-c3ccco3)nc3sc4c(NCCO)ncnc4c23)CO1	nt	nt	nt	nt	13µM*
CC(=O)c1cc2c(cc1NC(=O)C1CC1)OCO2	-16%	nt	0%	0%	11µM*
O=c1[nH]nnc2c1ncn2C1OC(CO)C(O)C1O (configuration not stated)	-24%	-3%	nt	nt	nt
SMILES	Vaccinia Venus	VACV mCherry inh	MARV entry inh	Lassa entry inh	HCV inhibitor
CCOC(=O)c1c(-c2ccccc2)csc1NC(=O)CCN1C(=O)c2ccccc2C1=O	-10%	-6%	-1%	10%	?
CSc1cccc(NC(=O)N2CCN(c3cc(-c4noc(C)n4)ccc3C)CC2)c1	-24%	-24%	nt	-15%[46.1 µM]	nt
CCN1CCOC(=O)C1CC(=O)Nc1cc(Cl)ccc1OC (configuration not stated)	-6%	-9%	-21%[46.1 µM]	23%[46.1 µM]	nt
O=C(c1nc2ncccn2n1)N1CCOc2ccc(C(O)C(c3ccccc3)c3ccccc3)cc2C1 (configuration not stated)	-2%	-1%	nt	nt	nt
CCOC(=O)c1c(C)oc2c1cc(O)c1ccccc12	-1%	-10%	-22%	11%	32µM*
COc1cc(=O)n2c(c1C(=O)NCc1nccs1)CCN(Cc1ccccc1F)CC2	-17%	-5%	nt	nt	nt
CCOc1ccccc1C(=O)NC1CCN(Cc2ccccc2)CC1	-10%	-3%	-26%	2%	-19%
Cc1ccc(Cn2nnc3c(=O)[nH]c(C4CCN(C(=O)c5cccs5)CC4)nc32)cc1	nt	nt	?	2.9µM*	-4%

Screens from PubChem BioAssay.
